Where “and” joins values, the source holds several entries; their conditions need not be identical. Identical values can stand only once. Counter-ions that a name gives are not always drawn.
Columns and labels:
Test in all cases: thermal shift delta Tm vs DMSO control; higher = stronger stabilization (binding)
Conditions in all cases: 12.5 µM; protein concentration 2 µM
LOC_OS01G57100-cb003 = test system: LOC_OS01G57100-cb003
Method in brief: (§1)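 Rice kinase domain constructs, made in E. coli and purified, were placed in 96-well plates at 2 μM in 19.5 μl of 100 mM potassium phosphate pH 7.5, 150 mM NaCl, 10% glycerol and 5 × SYPRO Orange, with compound in DMSO. A temperature ramp from 25°C to 95°C at 0.05°C/s was used for differential scanning fluorimetry. The melting temperature shift is a triplicate mean compared with DMSO-only protein, derived from Boltzmann fits.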

LOC_OS01G60330-cb001 = test system: LOC_OS01G60330-cb001
Method in brief: as §1

LOC_OS01G60700-cb002 = test system: LOC_OS01G60700-cb002
Method in brief: as §1

LOC_OS01G63280-cb003 = test system: LOC_OS01G63280-cb003
Method in brief: as §1

LOC_OS01G67340-cb003 = test system: LOC_OS01G67340-cb003
Method in brief: as §1

LOC_OS01G70970-cb002 = test system: LOC_OS01G70970-cb002
Method in brief: as §1

LOC_OS02G07810-cb001 = test system: LOC_OS02G07810-cb001
Method in brief: as §1

LOC_OS02G08530-cb003 = test system: LOC_OS02G08530-cb003
Method in brief: as §1

LOC_OS02G14120-cb001 = test system: LOC_OS02G14120-cb001
Method in brief: as §1

LOC_OS02G17970-cb001 = test system: LOC_OS02G17970-cb001
Method in brief: as §1

LOC_OS02G45750-cb003 = test system: LOC_OS02G45750-cb003
Method in brief: as §1

LOC_OS02G54510-cb004 = test system: LOC_OS02G54510-cb004
Method in brief: as §1

LOC_OS03G04050-cb001 = test system: LOC_OS03G04050-cb001
Method in brief: as §1

LOC_OS03G12390-cb001 = test system: LOC_OS03G12390-cb001
Method in brief: as §1

LOC_OS03G27990-cb004 = test system: LOC_OS03G27990-cb004
Method in brief: as §1

LOC_OS03G50450-cb001 = test system: LOC_OS03G50450-cb001
Method in brief: as §1

LOC_OS03G50810-cb003 = test system: LOC_OS03G50810-cb003
Method in brief: as §1

LOC_OS04G35114-cb001 = test system: LOC_OS04G35114-cb001
Method in brief: as §1

LOC_OS04G38480-cb003 = test system: T1, LOC_OS04G38480-cb003
T1 sequence (whole entry): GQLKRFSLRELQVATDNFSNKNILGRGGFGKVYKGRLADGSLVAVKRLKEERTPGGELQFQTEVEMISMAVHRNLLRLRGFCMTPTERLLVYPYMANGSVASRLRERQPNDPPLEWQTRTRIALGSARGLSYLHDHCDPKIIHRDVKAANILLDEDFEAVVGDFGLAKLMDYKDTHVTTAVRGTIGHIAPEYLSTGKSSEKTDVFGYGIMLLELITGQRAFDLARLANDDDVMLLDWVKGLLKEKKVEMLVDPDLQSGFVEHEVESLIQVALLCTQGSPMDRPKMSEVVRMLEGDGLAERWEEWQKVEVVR
Method in brief: as §1

LOC_OS04G41100-cb001 = test system: T2, LOC_OS04G41100-cb001
T2 sequence (whole entry): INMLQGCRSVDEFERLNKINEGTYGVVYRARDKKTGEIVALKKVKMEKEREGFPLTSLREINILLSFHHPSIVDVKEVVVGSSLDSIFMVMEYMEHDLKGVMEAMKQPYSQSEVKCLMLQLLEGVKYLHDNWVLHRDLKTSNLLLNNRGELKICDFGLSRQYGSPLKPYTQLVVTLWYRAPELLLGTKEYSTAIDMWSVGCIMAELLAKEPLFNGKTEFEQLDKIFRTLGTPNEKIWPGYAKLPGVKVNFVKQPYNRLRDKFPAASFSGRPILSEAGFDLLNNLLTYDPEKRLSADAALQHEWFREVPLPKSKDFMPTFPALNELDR
Method in brief: as §1
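Also: purified Escherichia coli-expressed rice kinase domain construct.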

| SMILES | thermal shift delta Tm (LOC_OS01G57100-cb003) | thermal shift delta Tm (LOC_OS01G60330-cb001) | thermal shift delta Tm (LOC_OS01G60700-cb002) | thermal shift delta Tm (LOC_OS01G63280-cb003) | thermal shift delta Tm (LOC_OS01G67340-cb003) | thermal shift delta Tm (LOC_OS01G70970-cb002) | thermal shift delta Tm (LOC_OS02G07810-cb001) | thermal shift delta Tm (LOC_OS02G08530-cb003) | thermal shift delta Tm (LOC_OS02G14120-cb001) | thermal shift delta Tm (LOC_OS02G17970-cb001) | thermal shift delta Tm (LOC_OS02G45750-cb003) | thermal shift delta Tm (LOC_OS02G54510-cb004) | thermal shift delta Tm (LOC_OS03G04050-cb001) | thermal shift delta Tm (LOC_OS03G12390-cb001) | thermal shift delta Tm (LOC_OS03G27990-cb004) | thermal shift delta Tm (LOC_OS03G50450-cb001) | thermal shift delta Tm (LOC_OS03G50810-cb003) | thermal shift delta Tm (LOC_OS04G35114-cb001) | thermal shift delta Tm (LOC_OS04G38480-cb003) | thermal shift delta Tm (LOC_OS04G41100-cb001) |
| --- | --- | --- | --- | --- | --- | --- | --- | --- | --- | --- | --- | --- | --- | --- | --- | --- | --- | --- | --- | --- |
| CO[C@H]1C[C@@H]2CC[C@@H](C)[C@@](O)(O2)C(=O)C(=O)N2CCCC[C@H]2C(=O)O[C@H]([C@H](C)C[C@@H]2CC[C@@H](OP(C)(C)=O)[C@H](OC)C2)CC(=O)[C@H](C)/C=C(\C)[C@@H](O)[C@@H](OC)C(=O)[C@H](C)C[C@H](C)/C=C/C=C/C=C/1C [Ridaforolimus (Deforolimus, MK-8669)] | 0.89 °C | 1.16 °C | 0.84 °C | 0.17 °C | -0.64 °C | 0.14 °C | 0.4 °C | 0.57 °C | 0.4 °C | 0.27 °C | 0.46 °C | -0.33 °C | 0.25 °C | 0.04 °C | 0.01 °C | -0.11 °C | -0.15 °C | 0.34 °C | 0.98 °C | 0.85 °C |
| Cc1cc(Nc2cc(N)ncn2)c(=O)n2c1C(=O)NC21CCCCC1 | 1.68 °C | 0.51 °C | -0.25 °C | -0.02 °C | 0.19 °C | 0.38 °C | -1.2 °C | 0.72 °C | 2.1 °C | -0.32 °C | 0.8 °C | 0.09 °C | 0.28 °C | 0.13 °C | 0.19 °C | 0.47 °C | 0.4 °C | 0.45 °C | 0.09 °C | 0.53 °C |
| CN(c1ncccc1CNc1nc(Nc2ccc3c(c2)CC(=O)N3)ncc1C(F)(F)F)S(C)(=O)=O | 1.74 °C and 1.7 °C | 2.27 °C and 2.55 °C | 0.88 °C and 1.26 °C | 2.29 °C and 3.24 °C | 1.9 °C and 2.14 °C | 6.41 °C and 7.59 °C | 0.34 °C and 0.67 °C | 1.99 °C and 2.23 °C | 4.47 °C and 5.67 °C | 0.58 °C and 1.27 °C | 6.83 °C and 7.06 °C | 1.05 °C and 1.09 °C | 0.54 °C and 0.38 °C | 3.95 °C and 4.88 °C | 2.23 °C and 2.44 °C | 2.36 °C and 2.48 °C | 3.64 °C and 4.1 °C | 4.17 °C and 4.61 °C | 1.77 °C and 2.12 °C | 1.82 °C and 1.92 °C |
| OC1CCC(Oc2cccc3cnc(Nc4ccc5nc[nH]c5c4)nc23)CC1 (stereo not given) | 1.84 °C | 13.9 °C | -0.02 °C | 4.52 °C | 5.84 °C | 8.36 °C | -0.24 °C | 4.55 °C | 11.4 °C | 0.06 °C | 17.1 °C | 2.66 °C | 0.39 °C | 8.52 °C | 5.39 °C | 7.93 °C | 7.28 °C | 7.42 °C | 4.8 °C | 5.03 °C |
| C[C@@]1(C(=O)Nc2ccc(F)nc2)CCCN1c1nc(Nc2cc(C3CC3)n[nH]2)c2cccn2n1 | 0.92 °C | -2.64 °C | 0.85 °C | 0.6 °C | -0.49 °C | 1.02 °C | 1.05 °C | 0.71 °C | 8.77 °C | 0.26 °C | -1.4 °C | 2.49 °C | 0.25 °C | 0.55 °C | 0.21 °C | -0.6 °C | 1.17 °C | 2.02 °C | 1.6 °C | 0.62 °C |
| Cc1cc(Nc2nc(N[C@@H](C)c3ccc(F)cc3)c(C#N)cc2F)n[nH]1 | 0.56 °C | 7.34 °C | 0.15 °C | 0.61 °C | -0.08 °C | 1.7 °C | 0.48 °C | 1.49 °C | 7.95 °C | 0.2 °C | 4.55 °C | 2.52 °C | 0.11 °C | 4.41 °C | 0.57 °C | 1.39 °C | 4.44 °C | 1.88 °C | 2.31 °C | 1.28 °C |
| CC(=O)Nc1cccc(-n2c(=O)n(C3CC3)c(=O)c3c(Nc4ccc(I)cc4F)n(C)c(=O)c(C)c32)c1 | 1.39 °C | 0.69 °C | 0.72 °C | 0.03 °C | -0.14 °C | 0.12 °C | 0.36 °C | 1.99 °C | 0.02 °C | -0.07 °C | 0.35 °C | -0.04 °C | 0.2 °C | -0.13 °C | 0.22 °C | 0.62 °C | 0.43 °C | 0.56 °C | 0.86 °C | 0.62 °C |
| Cc1nc(Nc2ncc(C(=O)Nc3c(C)cccc3Cl)s2)cc(N2CCN(CCO)CC2)n1 [Dasatinib] | 0.7 °C | 0.68 °C | 1.43 °C | 0.25 °C | 0.73 °C | 0.48 °C | 0.58 °C | 0.93 °C | 4.94 °C | 0 °C | 10.7 °C | 14 °C | 0.29 °C | 0.81 °C | 1.34 °C | 0.06 °C | 3.61 °C | 5.79 °C | 1.57 °C | 0.77 °C |
| COc1ccc([C@@H]2OC[C@H]3[C@@H]2CO[C@@H]3c2ccc(O[C@@H]3O[C@H](CO)[C@@H](O)[C@H](O)[C@H]3O)c(OC)c2)cc1OC [Forsythin] | 0.47 °C | -0.03 °C | -0.08 °C | -0.19 °C | 0.01 °C | 0.21 °C | -0.9 °C | 0.57 °C | 0.19 °C | -0.6 °C | 0.82 °C | -0.05 °C | 0.35 °C | 0.34 °C | 0.18 °C | 0.11 °C | 0.2 °C | -0.23 °C | -0.32 °C | -0.14 °C |
| C[C@H]1CNCCCN1S(=O)(=O)c1cccc2cncc(F)c12 [Ripasudil (K-115) hydrochloride dihydrate] | 0.7 °C | 1.17 °C | 1.6 °C | 0.79 °C | 0.45 °C | 0.28 °C | 1.1 °C | 0.65 °C | 1.57 °C | 1.75 °C | 0.9 °C | -0.02 °C | 0.39 °C | 0.39 °C | 0.16 °C | 0.22 °C | 0.68 °C | 0.3 °C | 1.26 °C | 0.24 °C |
| N#CCNC(=O)c1ccc(-c2ccnc(Nc3ccc(N4CCOCC4)cc3)n2)cc1 [Momelotinib (CYT387)] | 1.85 °C | 6.73 °C | 1.01 °C | 0.32 °C | 1.56 °C | 0.41 °C | 0.78 °C | 1.72 °C | 9.13 °C | 0.53 °C | 7.23 °C | 1.25 °C | 0.41 °C | 2.09 °C | 0.29 °C | 1.99 °C | 2.03 °C | 3.88 °C | 3.2 °C | 2.25 °C |
| CCOc1cc(N2CCC(O)CC2)ccc1Nc1ncc2c(n1)N(C)c1ccccc1C(=O)N2C | 1.56 °C | 0.82 °C | 1.24 °C | -0.13 °C | -0.04 °C | 0.52 °C | 0.39 °C | 0.9 °C | -0.64 °C | 0.7 °C | -0.35 °C | -0.02 °C | 0.11 °C | 2.48 °C | -0.12 °C | 0.38 °C | 0.11 °C | 0.71 °C | 1.18 °C | 0.38 °C |
